# Compounds with a hit are over-represented: about 6.1% of the library has one in this group of screens.
# D1 antag: human D1 dopamine receptor antagonism | P21728 | HEK293 TREx D1 cells, calcium flux, dopamine EC80; stronger effect = lower value | activity change, negative = inhibition, % at 10 µM | 360,000 tested, 3.2% active | AID 504652; in the data active means activity change below about -30%; further: on the % scale 0 is the no-effect control and ±100 the full control effect
# Target sequence (P21728 whole entry, looked up): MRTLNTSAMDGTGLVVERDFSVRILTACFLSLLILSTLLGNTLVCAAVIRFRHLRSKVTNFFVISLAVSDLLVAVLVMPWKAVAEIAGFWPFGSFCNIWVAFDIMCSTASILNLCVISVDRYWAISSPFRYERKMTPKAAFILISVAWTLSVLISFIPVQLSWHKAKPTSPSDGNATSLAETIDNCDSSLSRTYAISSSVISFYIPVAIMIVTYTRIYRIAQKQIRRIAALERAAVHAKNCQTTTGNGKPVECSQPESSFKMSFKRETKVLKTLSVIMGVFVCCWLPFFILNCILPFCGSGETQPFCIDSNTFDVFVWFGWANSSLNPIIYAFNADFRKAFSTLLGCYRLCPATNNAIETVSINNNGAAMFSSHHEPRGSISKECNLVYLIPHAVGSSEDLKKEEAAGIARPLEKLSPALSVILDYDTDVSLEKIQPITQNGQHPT
#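 HEK293 T-REx cells expressing inducible, force-coupled D1 receptor; no-wash Ca dye, 30–90 min RT. Cmpd → 180 s read at 1 Hz → EC80 DA → 180 s read.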
# D3 ag: D3 dopamine receptor (human) agonism. P35462. D3R DiscoveRx beta-arrestin cells, luminescence, 90 min. max activation, %. 410,000 tested, 0.58% active. AID 652048; in the data active means max activation above about 30%; further: 0% is about no effect
#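 Cells at 1500/well, incubated overnight, then treated with pinned compounds (dopamine as control) for 90 min at 37 degrees C. DiscoveRx reagent added for 30 - 60 minutes at room temperature; luminescence read.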
# D1 agonist: agonists of human D1 dopamine receptor | P21728 | HEK293 T-REx D1 cells, calcium flux, agonist mode | activation, % at 2 µM | 360,000 tested, 1% active | AID 504660; in the data active means activation above about 30%; further: 0% is about no effect
#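 Tetracycline-induced HEK293 TREx D1 cells, force-coupled to calcium signalling, were dye-loaded with a no-wash calcium kit. Compound was pin-added after a 10 s baseline. Fluorescence was read kinetically at 1 cycle/s for 180 s, with calcium rises flagged as agonism.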
# D1 PAM: human D1 dopamine receptor positive modulation. HEK293 TREx D1 cells, calcium flux, dopamine EC20 potentiation. potentiation, % at 10 µM. 360,000 tested, 0.036% active. AID 504651; in the data active means potentiation above about 30%; further: 0% is about no effect
# D3 antag: antagonists of human D3 dopamine receptor. AID 652054. max response, negative = inhibition, %. P35462. 360,000 tested, 2.5% active. D3R cells, DiscoveRx beta-arrestin luminescence, antagonist mode; stronger effect = lower value; in the data active means max response below about -50%; inconclusive means no clear call, values can overlap the other calls; further: on the % scale 0 is the no-effect control and ±100 the full control effect
#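 Cells plated overnight at 1500 cells/well, then exposed to library compounds with dopamine controls for 90 minutes at 37 degrees C. DiscoveRx reagent added for 30–60 minutes at room temperature; luminescence read, quantitative HTS format.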
# Numbers without * were called inactive; ? = inconclusive; / = no result shown.
SMILES,D1 antag,D3 ag,D1 agonist,D1 PAM,D3 antag
O=C(COc1cccnc1[N+](=O)[O-])N1CCN(S(=O)(=O)c2ccccc2)CC1,0.6,-1.2,0.4,-1.9,-16.7
CC(=O)[C@@]1(O)CC[C@H]2[C@@H]3C[C@H](C)C4=CC(=O)C=C[C@]4(C)[C@@]3(F)[C@@H](O)C[C@@]21C,-59.3*,5.9,2.0,-5.8,-0.4
CCOC(=O)c1ccc(NC(=O)CCCc2nc(-c3cc(OC)c(OC)c(OC)c3)no2)cc1,4.6,3.9,0.4,1.4,/
c1ccc(-c2oc3ncnc(NCCCN4CCOCC4)c3c2-c2ccccc2)cc1,0.3,-1.6,2.9,1.6,-64.8*
C/C=C/c1ccc(OCCCNC2CCCC2)c(OC)c1,6.5,0.2,15.9,-5.0,-60.7*
C=CCn1c(SCC(=O)Nc2sccc2C(N)=O)nc2sc(CC)cc2c1=O,-9.8,34.5*,1.0,-4.7,74.8
COc1ccc(CCCNC(=O)C2(C)Cc3c(-c4ccc(NC(C)=O)cc4)ccnc3O2)cc1 (centres undefined),/,-18.6,/,/,-62.3*
COc1ccc(C(=O)Nc2ccc3nc(SCC(=O)N4CCc5ccccc54)sc3c2)cc1,12.8,4.8,3.9,0.3,/
O=C(COc1ccc(F)cc1)NCC1(N2CCCCC2)CCCCC1,1.6,-11.2,2.6,-5.8,-28.2
CCCCNC(=S)NC(=O)c1ccccc1Br,-32.8*,3.3,0.6,-3.9,1.2
CCC1CCCCN1C(=O)c1nn(-c2ccc(C)cc2)c(=O)c2c1c1ccccc1n2C (centres undefined),-7.9,-12.3,0.1,3.5,/
Cc1oc(-c2cccc(Cl)c2)nc1CSCC(=O)NCc1ccccc1Cl,5.0,4.4,8.8,-0.3,/
Fc1cccc(Cc2c(-c3ccccc3)nc3c4ccccc4ccn23)c1,/,-5.3,/,/,-11.3
Cc1cc(C(=O)OCC(=O)NCCc2ccccc2)c2ccccc2n1,-15.6,50.8*,13.3,/,-13.6
Cc1[nH]n(-c2ccccc2)c(=O)c1C1(C(F)(F)F)C(=O)N(c2ccc(F)cc2)C2=C1C(=O)CC(C)(C)C2 (centres undefined),4.2,0.1,1.9,-2.0,-70.6*
N#CNC(N)=Nc1cccc(Cl)c1,11.3,-0.8,1.8,-10.3,6.6
CN1CCN(C(=S)Nc2ccc([N+](=O)[O-])cc2)CC1,-33.1*,-2.7,1.8,0.0,?
Cc1ccc(CNc2ncnc3c2cnn3C2CCCCO2)cc1 (centres undefined),/,2.2,/,/,3.4
O=C(CCN1N=C(c2ccccc2)CCC1=O)NCCc1ccc(Cl)cc1,-23.3,-23.2,-1.3,-1.2,/
COCCNC(=O)C1CCN(S(=O)(=O)c2c(C)noc2/C=C/c2cccs2)CC1,4.2,-4.1,7.2,-0.1,-15.9
COc1ccc(-c2nn(-c3ccccc3)cc2C(=O)NC(=S)N2CCOCC2)cc1OC,-38.6*,7.2,0.3,0.9,3.4
COc1cccc(OCC(O)CN2CCN(c3ccccc3)CC2)c1 (centres undefined),3.0,30.8*,2.4,-6.0,?
Cc1sc2ncn(CC(=O)Nc3ccc(C(F)(F)F)cc3)c(=O)c2c1S(=O)(=O)N1CCN(C)CC1,8.9,-12.0,1.2,-0.3,/
COc1ccc(/C=C2\SC(=S)N(c3cccnc3)C2=O)cc1,8.1,5.6,4.6,3.4,17.0
OC1(c2ccc(F)cc2)CCN(Cc2cccnc2)CC1,-21.8,-4.8,0.4,-10.1,-60.9*
SMILES,D1 antag,D3 ag,D1 agonist,D1 PAM,D3 antag
COc1ccc(CNC(=O)Cc2c(C)c3cc4c(C)coc4cc3oc2=O)cc1OC,-9.3,13.5,2.4,1.6,/
COc1ccc(C(NC(=O)C2CCN(CCCOc3ccccc3)CC2)c2cccs2)cc1 (centres undefined),/,-11.6,/,/,-74.8*
CCC1CCCCN1C(=O)c1cc(COc2ccc3ncccc3c2)on1 (centres undefined),-42.0*,5.5,12.3,-4.5,14.1
COc1ccc(-c2cnnc(N/N=C/c3ccc(O)c(OC)c3)n2)cc1,8.1,31.5*,0.6,0.3,13.1
CN1CCN(C(=O)CN(C)S(=O)(=O)c2ccc(F)cc2)CC1,-1.9,-9.1,2.3,2.9,6.8
CCc1ccc(NC(=O)c2ccc3c(c2)c(C)c(C)n3Cc2ccccc2)cc1,13.1,-0.6,1.0,-4.0,/
COc1ccccc1NCC(O)COc1ccc(C(C)(C)C)cc1 (centres undefined),-10.4,5.1,-1.6,-2.6,-18.6
CN(NC(=O)C(=O)NCc1ccco1)C(=O)Nc1ccc(Cl)cc1,/,-3.7,/,/,2.1
O=C(Nc1ncc(Cc2ccc(SC(F)F)cc2)s1)c1ccc(OC(F)F)cc1,-15.6,1.1,35.1*,-7.1,11.2
COc1ccc(C2NC(=O)N(C)C3=C2C(=O)N(c2cccc(Cl)c2)C3)cc1 (centres undefined),9.2,3.1,0.3,-2.0,/
CCOc1ccc(NC(=O)N(Cc2cn(CC)c3ccccc23)C2CCCCCC2)cc1,-16.4,-13.6,29.7,-1.1,/
Cc1ccc(C2CCN(C(=O)Nc3ccc(Cl)c(Cl)c3)C2)cc1 (centres undefined),-45.0*,0.0,7.5,-8.4,/
O=C1NC(CCc2ccccc2)C(=O)N1Cc1ccc(Br)cc1 (centres undefined),-2.8,0.5,6.0,-6.6,-71.4*
CSc1ccc(C(=O)C2CCCN(C(=O)c3nonc3C)C2)cc1 (centres undefined),-16.1,-14.0,6.3,-5.7,0.0
CC(=O)c1cc2ccc(O)cc2oc1=O,5.1,19.5,37.8*,0.5,40.9
NNC(=O)c1nnsc1-c1csnn1,/,-11.1,/,/,-6.0
CCOC(=O)C1(Cc2ccccc2)CCN(Cc2cnn(C(C)C)c2)CC1,-7.4,-2.4,-0.5,0.2,-5.9
COc1cccc(NC(=O)NC(C)C2CC3CCC2C3)c1 (centres undefined),-16.4,1.0,6.6,-0.1,3.6
Cc1ccc2c(=O)cc(C(=O)Nc3sc4c(c3C(=O)NCc3ccccc3)CCCC4)oc2c1C,3.3,8.0,0.4,-0.9,/
Oc1cccc(-c2nc3c4c(ncn3n2)-c2ccccc2CC42CCCC2)c1,-6.4,82.7*,1.6,0.0,212.2
Cc1ccc(/C=C/c2onc(C)c2S(=O)(=O)N2CCC(C(=O)Nc3ccc(OC(F)(F)F)cc3)CC2)cc1,-67.5*,-3.5,1.9,-3.9,/
Cc1ccc(NC(=O)C2CCN(S(=O)(=O)c3ccc4c(c3)OCCCO4)CC2)nc1,-33.0*,-6.3,2.3,-7.1,-20.5
c1ccc(C2(CN3CCNC[C@H]3Cc3cccc4ccccc34)CC2)cc1,-55.5*,-12.1,76.5*,-7.2,0.0
O=C(CN1CCOCC1)Nc1nc2ccc([N+](=O)[O-])cc2s1,-24.3,-21.6,4.8,-4.5,-85.4*

# Source: PubChem
